Results on 61 compounds are retold here after PubChem BioAssay AID1878 (Sanford-Burnham Center for Chemical Genomics, 2009).

The campaign covered roughly 1,000 compounds. About 200 (20%) were called active. Not all results are given here. Potency and affinity values are given separately. Unmarked numbers belong to inactive results. Rule as the data show it: active = inhibition above about 55%; inactive = the rest.

The target of the test is Dual specificity protein phosphatase 3 (Homo sapiens) (UniProt P51452). Briefly: VHR1 phosphatase inhibitors, biochemical (AID 1878). The note with it: recombinant VHR phosphatase, fluorogenic substrate; at 13.3 µM; stronger effect = higher value.
Sequence of Dual specificity protein phosphatase 3 (Homo sapiens) (P51452 whole entry, looked up): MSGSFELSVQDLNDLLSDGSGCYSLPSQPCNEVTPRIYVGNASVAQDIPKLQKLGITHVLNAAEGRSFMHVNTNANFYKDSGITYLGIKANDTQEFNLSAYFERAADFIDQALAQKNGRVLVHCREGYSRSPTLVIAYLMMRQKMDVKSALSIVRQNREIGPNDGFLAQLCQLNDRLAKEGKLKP
Take `CCN(CC)c1ccc(NS(=O)(=O)c2ccc(-c3ccc(=O)[nH]n3)o2)c(C)c1`: the inhibition is -2.9%.

Take `Cc1ccc(S(=O)(=O)/C(C#N)=C/c2c(N3CCOCC3)nc3c(C)cccn3c2=O)cc1`: the inhibition is 3%.

`COC(=O)C1=NN(C(=O)c2ccccc2)C(O)(c2ccc([N+](=O)[O-])cc2)C1` (stereo unspecified): the inhibition is -7.4%.

As to `O=C(Cn1cnc2c(oc3nc4c(cc32)CCCC4)c1=O)Nc1cccc(Cl)c1`, the inhibition was 37.7%.

In the case of `O=C(CN1CCCCC1)N/N=C/c1cccc(Cl)c1`, the inhibition is -9.7%.

With `CCOC(=O)C1(Cc2ccccc2)CCCN(C(=O)c2ccc(-n3ccnc3)cc2)C1` (stereo unspecified), the inhibition was -9.5%.

For the compound `CS(=O)(=O)NN1C(=O)c2ccccc2NC1c1ccccc1F` (stereo unspecified), the inhibition was -7.9%.

For the compound `C=CCN1C(=O)C2(OCCO2)c2cc(C)ccc21`, the inhibition is -6.3%.

For the compound `CCN1CCN(C(CNS(=O)(=O)c2ccc(OC)c(C)c2)c2cccnc2)CC1` (stereo unspecified), the inhibition was -7.5%.

Regarding `N=C1/C(=C\c2ccc(-c3cccc(C(=O)O)c3)o2)C(=O)N=C2SC=C(c3ccccc3)N12`, the inhibition is 88.1% (active).

For the compound `CCCCCC#CCC#CCC#CCC#CCCCC(=O)O`, the inhibition is 94.6% (active).

Turning to `O=C(O)CSc1cc(NS(=O)(=O)c2cccc([N+](=O)[O-])c2)c2ccccc2c1O`, the inhibition is 1.4%.

`CC(=O)Nc1cccc(C(=O)NC(C)c2ccc(-n3ccnc3)cc2)c1` (stereo unspecified): the inhibition is 1.8%.

For `COc1cccc2[nH]c3c(=O)[nH]cnc3c12`, the inhibition is -1.7%.

With `O=C(CCNS(=O)(=O)c1ccccc1)N1CCCCCC1`, the inhibition is 7.7%.

As to `Nc1nonc1-c1nc2ccccc2n1CC(=O)N/N=C/c1ccc(-c2cccc(C(=O)O)c2)o1`, the inhibition is 73.2% (active).

For the compound `Cn1c(=O)oc2cc(S(=O)(=O)N3CCCC(C(=O)NCc4ccc5c(c4)OCO5)C3)ccc21` (stereo unspecified), the inhibition was 9.1%.

Regarding `COc1ccc2c(c1)c(C(=O)N/N=C/c1ccc(OC)c(OC)c1)c(C)n2C`, the inhibition was -4.6%.

Regarding `CN1CCN(CCNC(=O)Cn2c(=O)c3cccn3c3ccc(F)cc32)CC1`, the inhibition was -1%.

Consider `CCOc1ccc(C2NC(=O)c3ccccc3O2)cc1OC` (stereo unspecified), for which the inhibition is -17.6%.

Take `O=C(Nc1ccc(N2CCCCC2)cc1)c1ccc([N+](=O)[O-])o1`: the inhibition was 14.3%.

Consider `CCN(Cc1ccc(NC(C)=O)cc1)CC1CCCN(CCc2cccc(F)c2)C1` (stereo unspecified), for which the inhibition was 6.3%.

As for `COc1ccc(-c2nn(CCC#N)cc2C(=O)Nc2ccccc2Cl)cc1`, the inhibition was 2.2%.

Turning to `CCc1ccc(CN(C)C(=O)c2ccc3c(c2)OCCO3)cc1`, the inhibition is 11.2%.

Consider `COc1ccc(Nc2nccc(-c3ccc(C#N)cc3)n2)cc1`, for which the inhibition was -0.6%.

As for `O=C(Nc1cccc(F)c1)c1ccc2ncsc2c1`, the inhibition was -14.9%.

For `Clc1ccc(Cl)c(OCCCCN2CCCCC2)c1`, the inhibition was -4.8%.

For the compound `CC(C(=O)O)N1C(=O)/C(=C/C=C/c2ccco2)SC1=S` (stereo unspecified), the inhibition is 97.9% (active).

Regarding `O=C(O)C(CCCCNS(=O)(=O)c1ccc(F)cc1)NS(=O)(=O)c1ccc(F)cc1` (stereo unspecified), the inhibition was -6.2%.

Regarding `O=C(COc1ccc2c(-c3ccccc3)cc(=O)oc2c1)Nc1cccnc1`, the inhibition is 92.7% (active).

Take `Clc1ccc2ccc3cccnc3c2n1`: the inhibition is -16.7%.

Consider `Cc1csc(NC(=O)CCCC(=O)O)c1-c1nc2ccccc2s1`, for which the inhibition was 98.8% (active).

Regarding `O=S(=O)(Nc1ccc(Cl)cc1)c1ccc(N2CCOCC2)c(NC(=S)NCCN2CCOCC2)c1`, the inhibition was 57.1% (active).

For `Cc1ccc(CNCc2ccco2)cc1`, the inhibition was -2.3%.

Consider `COc1ccc(Cl)cc1NCCC(O)c1ccc(F)cc1` (stereo unspecified), for which the inhibition was -9.5%.

`Cc1ccc(C)c(N(CC(=O)NC2CCCC2)C(=O)CNC(=O)c2cccs2)c1`: the inhibition was -6.9%.

For `COc1cc(/C=N/n2c(C)nc3ccccc3c2=O)ccc1O`, the inhibition was 16.3%.

Turning to `CCC(Sc1nnc(-c2ccco2)n1C)C(=O)Nc1nnc(C)s1` (stereo unspecified), the inhibition is -1.6%.

As to `NS(=O)(=O)c1ccc(NC(=S)NC2CCCCCC2)cc1`, the inhibition was 56.7% (active).

Regarding `O=C(N[C@@H](Cc1ccccc1)C(=O)N1CCC2(CC1)NCCc1[nH]cnc12)c1cccc(F)c1`, the inhibition is 19.9%.

For `CN(C)C(CNC1CC(C)(C)NC(C)(C)C1)c1cccc(F)c1` (stereo unspecified), the inhibition was 12.5%.

In the case of `O=C(Nc1ccc(-n2nncc2-c2ccco2)cc1)c1cc2ccccc2oc1=O`, the inhibition was 96.1% (active).

`COc1nc(C)cc(C)c1S(=O)(=O)c1ccccc1`: the inhibition is 6.1%.

On to `COc1cc(OC)cc(C(=O)NN(CCC#N)C2=NS(=O)(=O)c3ccccc32)c1`, for which the inhibition was 15.9%.

Turning to `O=S(=O)(c1cc(Cl)ccc1Cl)N1CCc2ccccc21`, the inhibition was -1.3%.

Turning to `CN(C)c1nc(N(C)C)nc(N(C#N)Cc2ccc(Cl)cc2)n1`, the inhibition is 2%.

In the case of `COc1ccc(NC(C)=O)cc1NC(=O)CSc1nnc(C2CCCCC2)n1N`, the inhibition was 0.2%.

Consider `CCOc1ccc(N(C)C(=O)CCc2nnc3ccc(N4CCOCC4)nn23)cc1`, for which the inhibition is -3.3%.

For the compound `CC(C)[C@H](NC(=O)c1ccco1)C(=O)NCc1ccccc1`, the inhibition is 6%.

Regarding `Cc1ccccc1C(=O)NC[C@@H]1CCCN2CCCC[C@H]12`, the inhibition is -3.5%.

Turning to `CC(=O)COC(=O)C1=NN(c2ccccc2)C(=O)CC1`, the inhibition was 8.8%.

For `CC(=O)N/C(=N\c1nc(C)cc(C)n1)Nc1ccc(Cl)cc1Cl`, the inhibition was -6.7%.

With `O=C1CCCN1CCC(=O)N1CCCC(CO)(Cc2ccccc2)C1` (stereo unspecified), the inhibition is 26.9%.

Take `CCCC(=O)Nc1ccc(S(=O)(=O)N2CCOCC2)cc1`: the inhibition was -5.6%.

As to `COc1ccc(OC)c(NC(=O)Cc2coc3ccc4ccccc4c23)c1`, the inhibition is -4.5%.

With `O=C(Nc1cccc(-n2cnnn2)c1)c1ccc(Cl)cc1Cl`, the inhibition was 3.8%.

Consider `COc1cc(CN2CCN(CC3CC3)CC2CCO)cc(OC)c1` (stereo unspecified), for which the inhibition was -3.6%.

`O=C(CSc1nc2ncccc2[nH]1)NCc1ccco1`: the inhibition was 17.8%.

Turning to `Cn1c2ccccc2c(=O)c2ccc(C#Cc3ccccn3)cc21`, the inhibition is 75.5% (active).

`CCOC(=O)c1cc(/C(C)=N/OC(=O)c2ccc(C(C)(C)C)cc2)on1`: the inhibition was 0.2%.

`CC(=O)OC1CC2(C)/C(=N\O)CCC2C2CCc3cc(O)ccc3C12` (stereo unspecified): the inhibition was -5.1%.
